The panel holds about 83,000 compounds, 20% with a hit somewhere; the sample as a whole holds those more often.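 Single-dose data. Exposure time 48 hours. Values below 10 considered active.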 Calls of active or inactive are those of the source.

The subject of this assay is SF-295 CNS. Description: NCI-60 one-dose screen, 48 h (100 = growth as untreated, 0 = no growth, -100 = all killed). The conditions noted are these: 10 µM unless noted.
In the case of `COc1cc(C2=NN(C(C)=O)C(c3ccc(N4CCOCC4)cc3)C2)cc(OC)c1OC` (centres undefined), the growth was 101% (inactive). Consider `COc1ccc([C@H]2c3[nH]c4ccccc4c3C[C@@H]3C(=O)N(C4CCN(Cc5ccccc5)CC4)CC(=O)N23)c(OC)c1`, for which the growth was 94.6% (inactive). In the case of `COc1ccc([C@H]2[C@H](O)C(=O)N2c2cc(OC)c(OC)c(OC)c2)cc1Cl` it was 5.44% (active); in that of `COc1ccc(/C=C/C(=O)c2nnn(-c3ccc(C(=O)O)cc3)c2C)cc1OC`, 103% (inactive).

In the case of `O=[N+]([O-])c1ccc(-c2nnc(SCc3ccc(O)c4ncccc34)n2-c2ccccc2)cc1`, the growth is 5.71% (active). As for `O=C(NCCCNc1cc(-c2cn(-c3ccccc3)nc2-c2cccc(O)c2)ccn1)Nc1cccc(C(F)(F)F)c1`, the growth was -15.3% (active). As for `CC(C)C(=O)Nc1ccc(-c2nc(-c3cccc(O)c3)c(-c3ccnc(Br)c3)[nH]2)cc1`, the growth is -40.5% (active).

With `Cc1cc(F)cc(NS(=O)(=O)c2ccc(-c3cnc(C4CC4)o3)cc2)c1`, the growth was -5.64% (active). In the case of `CCOC(=O)c1c(NCC(=O)Nc2cccc(Cl)c2)sc2c1CCCC2` it was 80.1% (inactive); in that of `O=S(=O)(Nc1cc(Cl)cc(Cl)c1)c1ccc(-c2cnc(C3CC3)o2)cc1`, 17.4% (inactive); in that of `COc1cc2c3c(n(CCCNC4CCC4)c(=O)c2cc1OC)-c1cc2c(cc1C3=O)OCO2`, 20.4% (inactive). The figure for `CCOC(=O)Nc1cccc(-n2cnc3cc(-c4ccc(O)cc4)ccc32)c1` is 14.6% (inactive); for `CC(=O)NC(C)(C)C(=O)N[C@@H](C)C(=O)NC(C)(C)C(=O)N[C@@H](C)C(=O)NC(C)(C)C(=O)N[C@@H](C)C(=O)N[C@@H](CCC(N)=O)C(=O)NC(C)(C)C(=O)N[C@H](C(=O)NC(C)(C)C(=O)NCC(=O)N[C@@H](CC(C)C)C(=O)NC(C)(C)C(=O)N1CCC[C@H]1C(=O)N[C@H](C(=O)NC(C)(C)C(=O)NC(C)(C)C(=O)N[C@@H](CCC(N)=O)C(=O)N[C@@H](CCC(N)=O)C(=O)N[C@H](CO)CC1CCCCC1)C(C)C)C(C)C` it is 23.9% [5 µM] (inactive); for `Cc1nn(-c2ccc(Cl)cc2)c(C)c1N=Nc1ccc2oc(=O)ccc2c1` it is 90% (inactive).

`O=C(NCCNc1cc(-c2cn(-c3ccccc3)nc2-c2cccc(O)c2)ccn1)Nc1ccc(Cl)c(C(F)(F)F)c1`: the growth is 7.84% (active). The figure for `CN(c1ccc(Br)cc1)S(=O)(=O)c1ccc(-c2cnc(C3CC3)o2)cc1` is -0.0962% (active). In the case of `CC(C)C[C@H]1C(=O)O[C@H](C(C)C)C(=O)N(C)[C@@H](C(C)C)C(=O)O[C@H](C(C)C)C(=O)N(C)[C@@H](C(C)C)C(=O)O[C@H](C(C)C)C(=O)N1C` it was 5.53% (active); in that of `CCCC(=O)NC(c1cccnc1)c1cc(Cl)c2cccnc2c1O` (centres undefined), 10.8% (inactive).

For the molecule `Nc1nc(-c2cccc([N+](=O)[O-])c2)c(N=Nc2ccccc2[N+](=O)[O-])s1`, the growth is 26.6% (inactive).

Take `C/C(=N\NC(=O)CSc1nc2sc3c(c2c(=O)n1-c1ccccc1)CCC(C)C3)c1ccc(Cl)cc1` (centres undefined): the growth is 40.9% (inactive).

In the case of `C#C[C@]1(O)CC[C@H]2[C@@H]3CC=C4c5sc(Nc6nc(C)cc(OC)n6)nc5CC[C@]4(C)[C@H]3CC[C@@]21C`, the growth was -60% (active). With `CN1CCN(c2ccc(NC(=O)Nc3ccc4c(ccn4-c4cccc(C(N)=O)n4)c3)cc2C(F)(F)F)CC1`, the growth is -54.7% (active). In the case of `COc1ccc(NS(=O)(=O)c2ccc(-c3cnc(C4CC4)o3)cc2)cc1Cl` it was 10.6% (inactive); in that of `CC1OC(O[C@@H]2C(O)C(CO)OC(O[C@H]3COC(O[C@H]4CC[C@]5(C)[C@H]6CC[C@]78OC[C@@]9(CC[C@](C)(C=O)C[C@H]97)[C@H](O)C[C@@]8(C)[C@]6(C)CC[C@H]5C4(C)C)[C@@H](OC4OC(CO)[C@@H](O)[C@@H](O)[C@@H]4O)[C@@H]3O)[C@H]2OC2OC[C@@H](O)[C@@H](O)[C@@H]2O)[C@@H](O)[C@@H](O)[C@H]1O` (some centres undefined), -59.2% (active); in that of `COc1ccc(-c2ccc3c4c(cccc24)C(=O)N(N2C(=O)c4cccc5cccc(c45)C2=O)C3=O)cc1`, 105% (inactive). The figure for `N#Cc1c(NC(=O)c2ccc(F)c(Cl)c2)sc2c1CCC(=O)C2` is -12.2% (active); for `Nc1ccc(-c2nnc(SCc3ccc(O)c4ncccc34)o2)cc1` it is -21.6% (active); for `IP(CCCCCCCCCCSc1n(Cc2ccc3ccccc3c2)c(-c2ccccc2)c(-c2ccccc2)[n+]1Cc1ccc2ccccc2c1)(c1ccccc1)(c1ccccc1)c1ccccc1` it is -77.6% (active). The figure for `Cc1cc(Cl)cc(NS(=O)(=O)c2ccc(-c3cnc(C4CC4)o3)cc2)c1` is 1.04% (active); for `COc1cc(/C=N/n2cnc3oc(-c4ccccc4)cc3c2=N)cc(CN2CCCCC2)c1O` it is -96% (active).

With `CCOC(=O)c1c(NC(=O)c2ccc(C(C)(C)C)cc2)sc2cc(OCCN3CCCCC3)ccc12`, the growth was 99.7% (inactive).

For the molecule `NS(=O)(=O)Oc1ccc2nc(Nc3ccc(F)c(F)c3)ccc2c1`, the growth is 82.8% (inactive). `CC(=O)c1sc(Nc2cccc(Nc3nc(C)c(C)s3)c2)nc1C`: the growth was 86.5% (inactive).

With `CCCCCCNC(=O)Oc1ccc(/C(=C(\C)c2ccc(OC)cc2)c2ccc(OCCN(C)C)cc2)cc1`, the growth is 80.8% (inactive). As for `Cc1cccc(NC(c2cc3cccc4ccc5cccc2c5c43)c2nnnn2C(C)(C)C)c1C` (centres undefined), the growth was 87.2% (inactive). `CCOC(=O)c1c(NCC(=O)Nc2cccc([N+](=O)[O-])c2)sc2c1CCCC2`: the growth was -90.2% (active). As to `O=c1oc2ccc(-c3ccc(F)cc3F)cc2c(=O)n1-c1ccc(F)c(F)c1`, the growth was -12.6% (active). For the molecule `Brc1cccc(/C=N/Nc2nc(N/N=C/c3cccc(Br)c3)nc(N3CCOCC3)n2)c1`, the growth is 29.1% (inactive). Take `N#C/C(=C\c1ccc2ccccc2c1)C(=O)Nc1sc2c(c1C#N)CCC2`: the growth was 95.3% (inactive).

The record behind these values is PubChem BioAssay (NCI).
